Compound activity as filed in PubChem.
The list is not random: actives were taken first. Their share in the collection is about 2.3%.
HTT cytoprotect – cytoprotection in Huntington HTT-Q103 PC12 cell model; PC12 HTT-Q103 induced, cytoprotection, ATP luminescence, 40 h; Potency, µM (titrated, usually from 56.4 µM), usual class: activators; AID 1471; actives 0.14% (n = 230,000); further: nearly all actives have a fitted effect of over 45% in size
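Rat PC12, Q103 Htt exon1-GFP fusion, ecdysone promoter; tebufenozide inducer 100 nM final; compound titration; qHTS, 1500 cells/well; ATPlite luminescent read.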
Coupling enz – coupling enzyme interference in Giardia aldolase counter-screen | coupling enzyme system counterscreen, AmpLite Red fluorescence | activity change, negative = inhibition, % at 58.2 µM, hits read low | actives 0.67% (n = 290,000); in the data active means activity change below about -30%
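Compounds tested against the coupling enzymes alone at 57.5 uM final; readout was AmpLite Red fluorescence (525/598 nm) after 20 min at RT.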
GoLoco inh red – RGS12 GoLoco-Gai1 interaction inhibition; Potency, µM (series often up to 61.6 µM), actives largely listed as inhibitors; Gai1:RGS12 GoLoco peptide FP, rhodamine, 10 min; P63096; actives 0.44% (n = 230,000); AID 880; active means well fitted inhibition curve with a large enough effect, not every such curve was filed as active; inactive means no such curve, though single readings can be large or run the other way; further: nearly all actives have a fitted effect of over 30% in size
VDR inh – vitamin D3 receptor (human) inhibition | P11473 | VDR-SRC2-3 peptide fluorescence polarization, 2 h | Potency, µM, hits mostly inhibitors | actives 0.93% (n = 400,000) | AID 504847
Target sequence (P11473 whole entry, looked up): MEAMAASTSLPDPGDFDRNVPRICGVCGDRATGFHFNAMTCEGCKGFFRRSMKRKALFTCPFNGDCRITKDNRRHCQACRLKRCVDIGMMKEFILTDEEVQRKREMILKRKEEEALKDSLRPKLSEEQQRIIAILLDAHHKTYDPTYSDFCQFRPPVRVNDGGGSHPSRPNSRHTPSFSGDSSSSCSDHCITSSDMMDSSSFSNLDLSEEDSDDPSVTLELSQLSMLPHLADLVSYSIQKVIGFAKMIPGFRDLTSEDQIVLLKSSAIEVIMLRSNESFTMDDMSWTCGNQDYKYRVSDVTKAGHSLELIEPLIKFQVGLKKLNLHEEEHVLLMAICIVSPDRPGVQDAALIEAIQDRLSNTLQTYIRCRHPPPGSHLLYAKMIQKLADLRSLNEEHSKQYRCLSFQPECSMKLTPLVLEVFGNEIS
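Fluorescence polarization assay measuring small-molecule disruption of VDR binding to the coregulator peptide SRC2-3. Compounds were pin-transferred (23 nl) into the reagent mix and incubated 2 h at room temperature before reading.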
HttQ103 aggreg – reduces HttQ103-GFP aggregates in PC12 cells; PC12 HttQ103-GFP aggregates, Acumen cytometry, 40 h; Potency, µM (top dose mostly 46.1 µM), actives largely listed as inhibitors; actives 1.1% (n = 220,000); AID 1688; further: nearly all actives have a fitted effect of over 60% in size
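Steps: seed 1500 PC12 HTTQ103-GFP cells/well; add tebufenozide, 100 nM final; add compound titration; add ATPLite reagent; quantify GFP aggregates by laser scanning cytometry.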
JMJD2E inh – blocks human JMJD2E demethylase activity; Potency, µM (highest dose often 57.1 µM), most hits filed as inhibitors; B2RXH2; actives 1.6% (n = 230,000); JMJD2E catalytic domain, FDH-coupled NADH fluorescence (FDH is formaldehyde dehydrogenase); further: nearly all actives have a fitted effect of over 50% in size
Of the large screens only hits and unclear results are named; the others gave an inactive call; ! = not confirmed by another sample. Unless noted, the call rests on the fitted dose curve; in most records, active means well fitted curve in the direction sought with a large enough effect; inconclusive means small, poorly fitted or top-dose-only effect, or another doubt; inactive means no such curve, though single readings can be large; an effect the other way counts as inactive or inconclusive.

COc1cc(/C=C(/C#N)C(=O)Nc2ccccc2)c(Br)cc1OCc1ccc(C(=O)O)cc1	VDR inh 50µM
CCCCC(OC(=O)c1ccco1)C(=O)NCc1ccc(C)cc1 (stereo unspecified)	none (no result: HTT cytoprotect, GoLoco inh red, HttQ103 aggreg, JMJD2E inh)
CCN(CC)c1ccc(C(=O)N/N=C/c2ccccc2OC(F)F)cc1	HttQ103 aggreg 10µM, JMJD2E inh inconclusive
CCOC(=O)c1cc2c(=O)n3ccccc3nc2n(Cc2ccco2)c1=NC(=O)c1ccccc1OC	VDR inh 56.2µM!, JMJD2E inh inconclusive
O=C1C=CC(=C(c2ccc(O)cc2)c2ccc(O)cc2)C=C1	VDR inh 50µM, JMJD2E inh inconclusive (no result: HttQ103 aggreg)
N/C(Cc1cccc2ccccc12)=N\OC(=O)c1cccs1	none
COc1ccc(NC(=S)NNc2ccc([N+](=O)[O-])cc2S(=O)(=O)Nc2ccc(C)cc2C)cc1	VDR inh 45µM, HttQ103 aggreg inconclusive, JMJD2E inh inconclusive
N#CCCNS(=O)(=O)c1ccc(C(=O)OCCCOC(=O)c2ccc(S(=O)(=O)NCCC#N)cc2)cc1	none (no result: HTT cytoprotect, Coupling enz, GoLoco inh red, HttQ103 aggreg, JMJD2E inh)
CCCCNC(=O)Nc1ccccc1CC	none
CCOc1ccc(Nc2nc(Cc3nnc(SCC(=O)c4ccc(C)c(C)c4)o3)cs2)cc1	HttQ103 aggreg 10µM
COc1ccc2cc3c(N)nn(C(=O)C4CCC(C(C)(C)C)CC4)c3nc2c1 (stereo unspecified)	HttQ103 aggreg 10µM (no result: HTT cytoprotect)
CCCCCOC(=O)CSc1nc2sc3c(c2c(=O)n1-c1ccccc1)CC(C)(CC)OC3 (stereo unspecified)	none (no result: HTT cytoprotect, Coupling enz, GoLoco inh red, HttQ103 aggreg, JMJD2E inh)
O=C(Nc1ccccc1Cc1ccccc1)c1ccccc1NS(=O)(=O)c1ccc(Cl)s1	HttQ103 aggreg 2.51µM (no result: HTT cytoprotect)
CC(=O)OCC1=C(C(=O)O)N2C(=O)C(NC(=O)CCn3nc(C)c(Cl)c3C)C2SC1 (stereo unspecified)	none
COc1ccc(C2c3[nH]c4ccccc4c3CCN2Cc2cccn2-c2ncccn2)cc1C (stereo unspecified)	none
CCOCCCNC(=O)C(c1ccccc1)N1Cc2ccccc2C1=O (stereo unspecified)	none (no result: HTT cytoprotect, Coupling enz, GoLoco inh red, HttQ103 aggreg, JMJD2E inh)
COCCN1CCn2c(nc3cc(NC(=O)NC4CCCCC4)ccc32)C1	Coupling enz -30.7, JMJD2E inh inconclusive
O=S(=O)(Nc1ccc2c(c1)OCCO2)c1ccc2oc3ccccc3c2c1	HttQ103 aggreg 11µM
CS(=O)(=O)c1ccc(Cl)c(NC(=O)Cc2ccccc2F)c1	VDR inh 79.4µM
O=C(OCCCN1CCOCC1)c1ccc(O)c(O)c1	JMJD2E inh 16µM
O=c1[nH]cnc2nn(-c3ccccc3)nc12	JMJD2E inh inconclusive
COc1ccc2[nH]c3c(N4CCN(Cc5ccc6c(c5)OCO6)CC4)ncnc3c2c1	HttQ103 aggreg 13µM, JMJD2E inh inconclusive (no result: GoLoco inh red)
CCCCNC(=O)Nc1cc(C(F)(F)F)c[nH]c1=O	Coupling enz -43
CC(=O)N1CCN(C(=O)CSc2nc3c(cnn3-c3ccccc3)c(=O)[nH]2)CC1	none
CC(=O)[C@@]1(O)CC[C@@H]2[C@@H]3CCC4=CC(=O)CC[C@@]4(C)[C@H]3CC[C@]21C	none (no result: Coupling enz, GoLoco inh red, VDR inh, HttQ103 aggreg, JMJD2E inh)
O=C(c1ccco1)[C@@H]1[C@@H]2C(=O)N(c3ccc(Br)cc3)C(=O)[C@@H]2C2c3ccccc3C=CN21 (stereo partly specified)	Coupling enz -40
CC(OC(=O)C1CC1C)C(=O)Nc1ccc(Cl)cn1 (stereo unspecified)	none (no result: HTT cytoprotect, Coupling enz, GoLoco inh red, HttQ103 aggreg, JMJD2E inh)
CC1Oc2ccccc2C=C1/C=C1/SC(N2CCOCC2)=NC1=O (stereo unspecified)	Coupling enz -43.6
COc1cccc2nc3cc(C)c(C)cc3nc12	Coupling enz -38.9, VDR inh 22.4µM
COc1ccc(C)cc1NC(=O)Cn1cc(S(=O)(=O)Cc2ccccc2Cl)c2ccccc21	none (no result: HTT cytoprotect, Coupling enz, GoLoco inh red, HttQ103 aggreg, JMJD2E inh)
CCOc1cc(S(=O)(=O)N(CC)CC)ccc1F	HttQ103 aggreg inconclusive
CCOc1ccc(CCNC(=O)c2cc3c(-c4ccc(OC)c(OC)c4)nn(C)c3s2)cc1OCC	none (no result: HTT cytoprotect, Coupling enz, GoLoco inh red, HttQ103 aggreg, JMJD2E inh)
O=C/C=C/c1c(-c2ccccc2)cc2oc3ccccc3cc1-2	VDR inh 35µM (no result: HTT cytoprotect, GoLoco inh red, HttQ103 aggreg, JMJD2E inh)
O=C(CSc1nnc2c3ccccc3c3ccccc3c2n1)Nc1ccccc1	Coupling enz -44 (no result: VDR inh)
COc1ccc2c(c1)c(C(=O)N/N=C/c1cccc(Br)c1)c(C)n2C	Coupling enz -45
COc1cccc(N2C(C(C)=O)=NN(c3ccccc3)C2c2ccc(N3CCOCC3)cc2)c1 (stereo unspecified)	HttQ103 aggreg 11µM (no result: HTT cytoprotect)
O=C(Nc1ccc(Cc2ccncc2)cc1)C1CCC(N2C(=O)C3C4C=CC(C5CC45)C3C2=O)CC1 (stereo unspecified)	HttQ103 aggreg inconclusive
Cc1cnc(CNc2ncnc3ccc(-c4c(C)noc4C)cc23)cn1	none (no result: HttQ103 aggreg, JMJD2E inh)
CCNC(=S)NS(=O)(=O)c1ccc(CC)cc1	none
COc1ccc(N2CSC3=C(C#N)C(c4cc(OC)ccc4OC)CC(=O)N3C2)c(OC)c1 (stereo unspecified)	Coupling enz -46, VDR inh 16µM
